# S1P4 ag: agonists of human S1P4 receptor | O95977 | S1P4-expressing cell line, agonist reporter assay | activation, % at 4.98 µM | actives 0.35% (n = 220,000); in the data active = activation above about 11%;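 also: 0% = DMSO vehicle and 100% = reference agonist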
# Target sequence (O95977 whole entry, looked up): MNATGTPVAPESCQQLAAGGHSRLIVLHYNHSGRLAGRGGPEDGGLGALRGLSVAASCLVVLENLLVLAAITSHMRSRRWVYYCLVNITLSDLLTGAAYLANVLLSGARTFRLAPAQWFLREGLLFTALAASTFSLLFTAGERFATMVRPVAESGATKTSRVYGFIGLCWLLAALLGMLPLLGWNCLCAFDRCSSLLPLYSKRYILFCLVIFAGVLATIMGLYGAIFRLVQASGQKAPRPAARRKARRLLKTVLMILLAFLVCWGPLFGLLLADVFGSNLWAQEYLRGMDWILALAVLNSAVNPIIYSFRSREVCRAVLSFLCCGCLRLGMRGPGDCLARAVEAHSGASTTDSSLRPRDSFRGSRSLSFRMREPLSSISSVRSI
# Cl transport mod: modulators of human KCC2 chloride dependent transport | KCC2 cells, thallium flux FluoZin-2 fluorescence | B-score of Tl+ flux slope (higher = more flux/activation; lower = inhibition) at 10 µM | actives 2.2% (n = 190,000);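 active = thallium flux slope and its plate-corrected score both differing from the plate sample mean at a set confidence after two filtering rounds, in either direction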;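 also: slope of fluorescence scaled to starting intensity during 10 to 20 s after thallium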
# S1P3 antagonist: S1P3 (human) receptor antagonism. Q99500. CHO S1P3 NFAT-BLA reporter, FRET fluorescence, antagonist mode. inhibition, % at 4.98 µM. actives 0.27% (n = 170,000). AID 485;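 active = inhibition above the plate cutoff, the mean inhibition of test wells on that plate plus 3 SD, cut at about 28% in these data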;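 also: cells challenged with S1P at its EC80 of 0.8 µM; blue over green emission ratio from cleaved BLA substrate after 4 h stimulation; 0% = S1P-stimulated wells and 100% = unstimulated DMSO-only wells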
# ROMK primary: modulates human ROMK potassium channel activity | P48048 | B-score at 10 µM | AID 1918 | Tet-inducible ROMK, thallium flux fluorescence; actives lie on both sides | actives 2% (n = 130,000);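 active = signal ratio slope over the read window, or its plate-corrected B-score, at least 3 SD from the plate mean, either direction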;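 also: B-score of the F/F0 ratio slope over 7 to 12 s after thallium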
# RAM inhibit: yeast RAM network inhibition; S. cerevisiae dse1pr::URA3 reporter, 5-FOA growth OD615, 2 d; analog-sensitive cbk1-as2 kinase mutant strain; inhibition, % at 50 µM; actives 1.8% (n = 190,000);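 active = inhibition above a set limit, 3 SD over mean compound inhibition, cut at about 8.4% in these data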;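 also: 0% = DMSO-only wells with no growth and 100% = 10 µM 1-NA-PP1 full growth; inhibition rescues growth on 5-FOA so higher OD means more RAM inhibition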
# S1P4 antagonist: antagonists of human S1P4 receptor; AID 1510; inhibition, % at 4.98 µM; S1P4-expressing cells, antagonist mode, reporter read-out; actives 0.26% (n = 220,000); O95977; in the data active = inhibition above about 29%;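 also: 0% = wells stimulated with agonist and 100% = vehicle wells without agonist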
# Starred values were filed as active, the others as inactive; x = not tested or not shown. Compounds with a hit are over-represented: about 5.1% of the library has one in this group of screens.
SMILES,S1P4 ag,Cl transport mod,S1P3 antagonist,ROMK primary,RAM inhibit,S1P4 antagonist
O=Cc1ccc2noc(-c3ccc(F)cc3)c2c1,2,-0.93,x,-3.1*,1,-10
Cc1ccc(NC(=O)CN2C(=O)N/C(=C/c3ccc(N4CCOCC4)cc3)C2=O)cc1,3,0.35,4,1.1,8.8*,0
CC1=Nc2ccccc2/C1=C/c1sc(=S)n(-c2cccc(C(=O)O)c2)c1O,0,-3.9*,2,-4.6*,10.0*,-16
CCN(C(=O)COC(=O)c1[nH]c(=O)[nH]c(=O)c1N)c1ccccc1,-1,0.33,-7,0.0036,0,-21
COc1ccc2cc(C#N)c(N3CCN(C(=O)c4ccccc4C)CC3)nc2c1,-1,-0.62,-3,-0.0017,8.8*,4
Cc1onc(-c2ccccc2)c1C(=O)NC(=S)Nc1sc2c(c1C#N)CCCC2,0,23*,-24,x,4,-1
CC1CCN(C(=S)NC(=O)c2ccccc2)CC1,0,36*,x,0.019,1,-10
O=C(Cc1ccccc1)NNC(=O)c1cnccn1,4,-0.19,-1,x,1,-4
COc1ccccc1N(C)S(=O)(=O)c1ccc(Cl)c(C(=O)OCc2c(C)noc2C)c1,0,-0.17,15,-0.37,11*,-4
O=c1cc(/C=C/c2ccccc2)oc2ccccc12,0,x,x,x,1,-1
CCOC(=O)c1ccc(N=C2SC(C(=O)NCCc3ccccc3)CC(=O)N2C)cc1 (centres undefined),0,-1.5,5,-0.2,9.5*,10
COc1ccccc1-c1nnc(SCC(=O)Nc2c(Cl)cccc2Cl)o1,2,x,-19,0.26,0,-6
O=C(Nc1ccccc1C(=O)O)c1cccc(NC(=O)c2ccc(Br)o2)c1,1,-3.2*,10,0.93,5,-18
COc1ccc(/C=C/C(=O)C2CC2)cc1COc1cccc(C)c1C,-1,0.76,-5,x,x,23
Fc1ccc(C(CCCn2nnc(-c3cccnc3)n2)c2ccc(F)cc2)cc1,0,-0.028,x,x,10.0*,-2
COc1ccc(-n2c(SCC3OCCO3)nc3c(sc(=S)n3-c3ccccc3)c2=O)cc1OC,-1,-1.1,3,-0.72,8.6*,4
COc1ccc(CC(=O)Nc2cccc(-c3nnc(-c4cccc(C)c4)o3)c2)cc1OC,-1,-1.7,85*,-1.1,4,-20
C=C(C)CNC(=S)N/N=C/c1ccco1,0,2.7,0,x,x,-6
Nc1c(C(=O)NCc2cccnc2)sc(=S)n1-c1ccccc1,3,0.41,16,x,3,-20
Cn1nc(C(=O)Nc2c(-c3ccccc3)nc3sccn23)c2ccccc2c1=O,-2,0.16,-7,x,9.2*,-8
COc1ccc(Nc2nc(N3CCCCC3)c3ccccc3n2)cc1,-1,x,x,x,2,-5
CCC(C)C(NC(=O)C1CCC(C)CC1)C(=O)NC1CCN(Cc2ccccc2)CC1 (centres undefined),1,0.0059,-7,x,2,-2
COc1ccc(/C=C/C(=O)c2ccc(O)cc2)cc1COc1ccc(F)cc1,-3,x,x,x,6,-6
CCCn1c2c(c(O)c(C(=O)Nc3ccc(OC)cc3)c1=O)CCCC2,2,x,0,x,9.2*,-2
COc1cc(/C=C/C(=O)O)cc2c1OCCO2,-1,-0.23,-28,-0.039,3,6
SMILES,S1P4 ag,Cl transport mod,S1P3 antagonist,ROMK primary,RAM inhibit,S1P4 antagonist
Cc1ccc(Oc2cc(NC(=O)CCCn3nc([N+](=O)[O-])cc3C)cc([N+](=O)[O-])c2)cc1,2,-0.26,-2,x,9.5*,-27
CCOC(=O)c1c(NC(=O)C(Sc2ccccc2)c2ccccc2)sc(C(=O)N(C)C)c1C (centres undefined),0,-0.34,-6,-0.17,10*,-18
COC(=O)/C(C#N)=C/c1c(Oc2cc(C)cc(C)c2)nc2c(C)cccn2c1=O,-2,0.17,-9,0.54,9.1*,-8
O=C(Nc1nc(-c2ccccc2)cs1)C1CCCCN1S(=O)(=O)c1ccccc1 (centres undefined),0,-1.7,98*,x,2,-1
OCCN1CCN(c2ncnc3ccc(Br)cc23)CC1,1,x,102*,x,1,-38
COC(=O)c1sc2cc([N+](=O)[O-])cc(SCC(C)C)c2c1N,3,0.6,7,0.0039,11*,-13
O=C(Nc1ccccc1)C1=C[C@@H](c2coc3ccccc3c2=O)C[C@@H](OCc2ccc(CO)cc2)O1,0,-1.5,-10,x,5,1
O=C(NC(=S)N1CCN(c2ccc(Cl)cc2[N+](=O)[O-])CC1)c1cccs1,-4,71*,12,x,1,2
COc1ccc(NS(=O)(=O)c2cc(NC(=O)c3ccc(F)cc3)ccc2OC)cc1,1,-0.76,-9,0.016,7,-7
O=C(Nc1nnc(CCS(=O)(=O)c2ccc3ccccc3c2)s1)c1cccs1,-1,1,-1,x,3,2
Cc1nn(CCCC(=O)Nc2cc(Oc3ccccc3)cc([N+](=O)[O-])c2)c(C)c1[N+](=O)[O-],0,-0.18,17,x,6,5
Cc1ccccc1C(=O)Oc1ccc(Br)cc1C(=S)N1CCCC1,-1,0.094,x,x,9.8*,-18
Fc1cccc2sc(Nc3nc4cc5c(cc4s3)OCCO5)nc12,2,11*,-2,-0.078,3,-29
O=C(NN=C(Cc1ccccc1)Cc1ccccc1)c1ccc(F)cc1,1,7.7*,1,-1.3,1,-7
CS(=O)(=O)Oc1ccc2c(c1)O/C(=C\C=C\c1ccccc1)C2=O,0,-0.037,12,x,x,8
O=C(Nc1ccc(Cl)cc1)Nc1ccccc1C(=O)NCc1ccco1,1,x,54*,0.17,1,-7
COc1ccc(NC(=S)N2CCCCCC2)cc1OC,2,0.27,-5,0.18,2,1
Oc1[nH]c2ccccc2c1N=NC(=S)NCCc1ccccc1,3,20*,0,-0.14,4,-12
CCCC(c1nnnn1Cc1ccc(OC)cc1)N1CCN(c2ccccc2)CC1 (centres undefined),-1,-1.3,6,x,2,-11
C=CCN=c1scc(-c2ccccc2)n1/N=C/c1ccccn1,3,-4.1*,4,0.39,0,-11
Cc1ccc(-c2nc(NC(=O)c3cc(C(C)(C)C)nn3C)sc2C)cc1Cl,1,0.64,-2,x,x,-9
CCCn1nc(C(=O)Nc2cccc(C(=O)OC)c2)c2ccccc2c1=O,-1,-1.1,31,x,8.9*,2
Cc1ccc(Oc2ccc(Cl)cc2NC(=O)c2ccc(F)cc2F)cc1,0,0.51,-8,x,8.9*,-17
C/C(=N\OC(=O)Nc1ccccc1)c1cnn(-c2cc(C(F)(F)F)cc(C)n2)c1C,1,-0.97,0,x,x,-3
Cc1cccc(/C=C2\CCC(=C3SCCCS3)C2=O)c1,3,0.66,x,0.39,9.4*,-3

# Assay outcomes as filed in PubChem.
